Assay results taken from PubChem BioAssay.
Active and inactive are the calls of the source.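 The calls were made as follows, unless noted: active = compound raises insulin release from rat beta cells at 5 mM glucose, no numeric limit stated; inactive = the rest.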

What was measured:
[1] = Wnt pathway potentiators raising nuclear beta-catenin – imaging, WNT3A-conditioned medium, mouse C2C12, NPC library, primary screen (AID 1117326; in the data active = nuclear beta-catenin stimulation mostly above about 4.2%, no sharp cut-off; inactive = mostly below about 10%; also: reference of the scale not given here); conditions: stronger effect = higher value
[2] = stimulators of insulin release from INS-1E, primary screen, cell-based, 5 mM glucose, NPC library (AID 1117329); conditions: rat INS-1E insulin secretion, at 10 µM, stronger effect = higher value; also: reference of the scale not given here
[3] = growth inhibition of GSK3B-pretreated HCT116 cells – cell-based, CellTiter-Glo, 0.2 to 20 µM (AID 1117336;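 active = compounds lowering colon cancer cell viability after pretreatment blocking the GSK3B kinase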); conditions: HCT116 viability after GSK3B inhibitor, at 20 µM, stronger effect = higher value
[4] = inhibition of endothelial tube formation, primary screen, imaging, VEGF stimulated, CD31 staining, tube area, NPC library (AID 1117340;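 active = compound that reduces growth-factor-driven endothelial tube area in a mixed cell culture, no cutoff stated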); conditions: VEGF-stimulated ADSC/ECFC co-culture, at 10 µM, stronger effect = higher value
[5] = GLP1 release stimulators, primary, NCI-H716, NPC library (AID 1117341;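 active = compound raises GLP1 secretion from the human gut endocrine cells, with no numeric limit stated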; also: reference of the scale not given here); conditions: NCI-H716 cells, at 10 µM, stronger effect = higher value
[6] = HCT116 colon cancer cell growth inhibition, primary screen, CellTiter-Glo luminescence, NPC library (AID 1117342;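 active = compounds that lower survival of HCT116 colon cancer cells in the luminescence readout, no numeric limit stated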); conditions: at 20 µM (top of the series)
[7] = reduced SW480 viability measured with CellTiter-Glo, NPC library, primary (AID 1117343;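 active = compounds that lower viability of the colon cancer cells in the luminescence readout, with no numeric limit stated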); conditions: CellTiter-Glo luminescence; at 20 µM (top of the series)
[8] = NPC library primary testing for decreased DLD-1 cell viability via CellTiter-Glo (AID 1117346;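 active = compounds that lower survival of DLD-1 colon cancer cells in the luminescence readout, no cutoff given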); conditions: DLD-1 viability, CellTiter-Glo luminescence; at 20 µM (top of the series)

Structure (SMILES)	nuclear beta-catenin stimulation ([1]; at 10 µM)	nuclear beta-catenin stimulation ([1]; stimulation, at 2 µM) [%]	insulin secretion stimulation [2]	viability decrease [3]	tube area decrease [4]	GLP1 secretion stimulation [5]	inhibition of viability [6]	viability decrease (inhibition) [7]	viability decrease (inhibition) [8]
O=C(OCC(O)CO)c1ccccc1Nc1ccnc2c(C(F)(F)F)cccc12 (centres undefined)	1% (inactive)	0.5	-0.3% (inactive)	-37% (inactive)	-5.3% (inactive)	4.1% (inactive)	12% (inactive)	30.4% (inactive)	-17.2% (inactive)
CCCCCCCCCCCCCC(=O)OC(C)C	1.2% (inactive)	-0.6	0.9% (inactive)	-8.2% (inactive)	-9.5% (inactive)	-0.1% (inactive)	8.25% (inactive)	7.7% (inactive)	24.3% (inactive)
Fc1ccc(C(c2ccc(F)cc2)N2CCNCC2)cc1	-0.2% (inactive)	0.1	16.6% (inactive)	29.7% (inactive)	13.9% (inactive)	7.5% (inactive)	79.8% (active)	72.4% (active)	25.2% (inactive)
CO/N=C(/C(=O)N[C@@H]1C(=O)N2C(C(=O)[O-])=C(C[n+]3ccn4ncccc43)CS[C@H]12)c1nsc(N)n1	2% (inactive)	-1	3.45% (inactive)	16.4% (inactive)	-10.7% (inactive)	-1.2% (inactive)	-21.9% (inactive)	-3.8% (inactive)	-6.6% (inactive)
O=S(=O)(O)c1ccc(O)cc1	0.1% (inactive)	2	-2.6% (inactive)	-3.65% (inactive)	5.3% (inactive)	-0.7% (inactive)	-4% (inactive)	11.5% (inactive)	-5.95% (inactive)
CO/N=C(/C(=O)N[C@@H]1C(=O)N2C(C(=O)O)=C(Cn3nnc(C)n3)CS[C@H]12)c1csc(N)n1	-0.1% (inactive)	-1	3.2% (inactive)	2.9% (inactive)	13.4% (inactive)	0.9% (inactive)	-1.5% (inactive)	10.8% (inactive)	1% (inactive)
CCCCOC(=O)CC(CC(=O)OCCCC)(OC(C)=O)C(=O)OCCCC	-0.3% (inactive)	0.1	6.2% (inactive)	30.4% (inactive)	2.1% (inactive)	0.1% (inactive)	25.9% (inactive)	62.1% (active)	26.9% (inactive)
O=C(CO)[C@@H](O)[C@H](O)[C@@H](O)CO	-1.8% (inactive)	-0.9	3% (inactive)	-1.5% (inactive)	-29.2% (inactive)	-2.6% (inactive)	8.2% (inactive)	4.9% (inactive)	3.2% (inactive)
NC(=O)C[C@H](N)C(=O)O	3% (inactive)	1.1	-1.3% (inactive)	-1% (inactive)	-19.4% (inactive)	2.4% (inactive)	0.3% (inactive)	0.2% (inactive)	5.4% (inactive)
CC(=O)Oc1ccc(C(=C2CCCCC2)c2ccc(OC(C)=O)cc2)cc1	0.2% (inactive)	1.4	-0.3% (inactive)	109% (active)	4.9% (inactive)	7.4% (inactive)	112% (active)	130% (active)	102% (active)
Cc1cccc(C)c1NC(=O)CN(CC(=O)O)CC(=O)O	0.4% (inactive)	0.2	-2.1% (inactive)	-0.05% (inactive)	-22.7% (inactive)	1.6% (inactive)	2.2% (inactive)	43.5% (inactive)	8.9% (inactive)
CC1CC(=O)NN=C1c1ccc(NCC(C)(C)NCC(O)COc2cc(Cl)ccc2C#N)cc1 (centres undefined)	-1.8% (inactive)	1.1	31.3% (active)	-8% (inactive)	11.2% (inactive)	1% (inactive)	23.2% (inactive)	5.4% (inactive)	15.4% (inactive)
CCCOC(=O)c1ccc(N)cc1	-0.1% (inactive)	0.3	-1.5% (inactive)	-4.45% (inactive)	4.9% (inactive)	-0.1% (inactive)	1.8% (inactive)	110% (active)	21.4% (inactive)
CCCCCCCC(=O)OCC(O)CO (centres undefined)	-2% (inactive)	-1.7	2.1% (inactive)	-10.8% (inactive)	-3.1% (inactive)	-3.4% (inactive)	-7.47% (inactive)	16.9% (inactive)	-20.5% (inactive)
CCCCCCCCCCCC[N+](C)(C)Cc1ccccc1	7.4% (inactive)	-1.2	1.9% (inactive)	99.3% (active)	108% (active)	-2.1% (inactive)	99.6% (active)	78.1% (active)	101% (active)
CCN(CC)CC(=O)Nc1c(C)cccc1C(=O)OC	0% (inactive)	0.3	0.7% (inactive)	-3% (inactive)	27.1% (inactive)	4.8% (inactive)	-7.9% (inactive)	-13.2% (inactive)	-17.2% (inactive)
